# Laboratory results: the supplement of paper PMC8047044
# System: Neuro-2a
# Test: neurite formation score, plate-normalized to DMSO control mean 5.04 (score (0-8 scale)); higher = more or longer neurites
# Settings: 1 µM
# Description: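 Neuro-2a mouse neuroblastoma cells in PLL-coated 96-well plates were pre-treated for 1 h in DMEM(+) with each kinase inhibitor at 1 µM, then switched to serum-free DMEM(-) with inhibitor to induce neurite outgrowth and fixed about 2-3 h later. Three blinded observers scored neurite formation from 0 (no neurites) to 8 (long neurites on almost all cells).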
row,Compound,neurite formation score
1,O=C(c1ccc(/C=C/c2n[nH]c3ccccc23)cc1)N1CCNCC1,6.02
2,N#CC[C@H](C1CCCC1)n1cc(-c2ncnc3[nH]ccc23)cn1,4.91
3,COc1cc2c(N3CCN(C(=O)Nc4ccc(OC(C)C)cc4)CC3)ncnc2cc1OCCCN1CCCCC1 [Tandutinib (MLN518)],5.29
4,Cc1cc(Nc2ncc(Cl)c(Nc3ccccc3S(=O)(=O)C(C)C)n2)c(OC(C)C)cc1C1CCNCC1,4.24
5,Cc1cnc(NC(=O)Nc2cc(Br)c(C)cc2OC[C@@H]2CNCCO2)cn1,4.96
6,OCCn1cc(-c2cnc3nnn(Cc4ccc5ncccc5c4)c3n2)cn1,5.02
7,Cc1ccc(NC(=O)c2ccc(CN3CCN(C)CC3)cc2)cc1Nc1nccc(-c2cccnc2)n1 [Imatinib (STI571)],4.54
8,COc1cc(CCc2cc(NC(=O)c3ccc(N4CC(C)NC(C)C4)cc3)n[nH]2)cc(OC)c1 (stereo not drawn),3.9
9,CS(=O)(=O)c1cccc(CNc2nc(Nc3ccc4c(c3)CCC(=O)N4)ncc2C(F)(F)F)c1,3.47
10,CS(=O)(=O)N1CCN(Cc2cc3nc(-c4cccc5[nH]ncc45)nc(N4CCOCC4)c3s2)CC1,4.24
11,O=C(NCc1cccc(O)c1)Nc1nc(-c2ccncc2)cs1,5.02
12,CCCCCCCCCCCCCCCc1cccc(O)c1C(=O)O [Anacardic acid],4.02
13,Cn1cc(-c2[nH]c3cc(NC(=O)[C@H](N)C4CCCCC4)cc4c3c2C=NNC4=O)cn1,3.63
14,O=c1c(O)c(-c2ccc(O)c(O)c2)oc2cc(O)cc(O)c12 [Quercetin],4.54
15,O=C(O)CCC(=O)Nc1ccc(Br)cn1 [Bikinin],4.54
16,Cc1nc(Nc2n[nH]c3c2CN(C(=O)N[C@H](CN(C)C)c2ccccc2)C3(C)C)c2sccc2n1,4.02
17,CCc1cc(Nc2nccc(-c3c(-c4ccc(OC)c(C(=O)Nc5c(F)cccc5F)c4)nc4ccccn34)n2)c(OC)cc1N1CCC(N2CCN(S(C)(=O)=O)CC2)CC1,4.91
18,CC(C)(O)CC(=O)NCCn1ccc2ncnc(Nc3ccc(Oc4cccc(C(F)(F)F)c4)c(Cl)c3)c21,5.14
19,Cn1cc(-c2ccc3ncc(Cc4ccc5ncccc5c4)n3n2)cn1,4.63

row,Compound,neurite formation score
1,CC(=O)c1c(C)c2cnc(Nc3ccc(N4CCNCC4)cn3)nc2n(C2CCCC2)c1=O,4.57
2,CCOc1cc(C(=O)N2CCC(N3CCN(C)CC3)CC2)ccc1Nc1ncc2c(n1)N(C1CCCC1)c1ccccc1C(=O)N2C,4.02
3,O=C1c2ccc(Nc3ccc(F)cc3F)cc2CCc2ccc(OC[C@H](O)CO)cc21 [Skepinone-L],5.02
4,Oc1cccc(-c2nc(N3CCOCC3)c3oc4ncccc4c3n2)c1,5.24
5,FC(F)c1nc2ccccc2n1-c1nc(N2CCOCC2)nc(N2CCOCC2)n1,4.24
6,CC1=C(C(=O)Nc2cc3cn[nH]c3cc2F)C(c2ccc(C(F)(F)F)cc2)CC(=O)N1 (stereo not drawn),0.236
7,N#CCNC(=O)c1ccc(-c2ccnc(Nc3ccc(N4CCOCC4)cc3)n2)cc1,4.69
8,Cc1[nH]c2ccccc2c1C1=C(NCCc2ccc(F)cc2)C(=O)N(C)C1=O,4.54
9,N#Cc1c(NC(=O)c2cccc3ccccc23)sc2c1CCCC2,0.543
10,CN1CCN(CCOc2cc(OC3CCOCC3)c3c(Nc4c(Cl)ccc5c4OCO5)ncnc3c2)CC1 [Saracatinib (AZD0530)],4.91
11,O=C(Nc1c[nH]nc1-c1nc2ccc(CN3CCOCC3)cc2[nH]1)NC1CC1,4.02
12,Cc1cc(NC(=O)c2cccc(NC(=O)/C=C/CN(C)C)c2)ccc1Nc1nccc(-c2cccnc2)n1,5.36
13,CC(=O)Nc1cccc(-n2c(=O)n(C3CC3)c(=O)c3c(Nc4ccc(I)cc4F)n(C)c(=O)c(C)c32)c1 [Trametinib DMSO solvate],5.02
14,COc1cc2ncnc(Nc3ccc(F)c(Cl)c3)c2cc1OCCCN1CCOCC1 [Gefitinib (ZD1839)],4.24
15,O=C(O)c1ccc(Nc2ncc3c(n2)-c2ccc(Cl)cc2C(c2c(F)cccc2F)=NC3)cc1,3.47
16,Cc1cc(Nc2cc(N3CCN(C)CC3)nc(/C=C/c3ccccc3)n2)n[nH]1,3.02
17,CC1=CC(=O)C(C(C)C)=C/C1=N/OC(=O)c1ccccc1C [Poloxin],4.02
18,FC(F)(F)c1ccc(/C=C/c2nc(COc3ccc(CCCCn4ccnn4)cc3)co2)cc1 [Mubritinib (TAK 165)],4.47
19,CS(=O)(=O)N1CCC(NC(=O)c2[nH]ncc2NC(=O)c2c(Cl)cccc2Cl)CC1,4.47
